LT uptake inh: inhibitors of anthrax lethal toxin internalization; Cells, anthrax lethal toxin internalization, FRET ratio (460/530); Potency, µM (doses to about 40 µM), actives largely listed as inhibitors; 70,000 tested, 0.67% active; further: nearly all actives have a fitted effect of over 50% in size
AmpC inh det: blocks E. coli AmpC beta-lactamase in presence of detergent; Potency, µM (highest dose often 28.7 µM); purified AmpC, nitrocefin hydrolysis with detergent; 71,000 tested, 0.09% active; active means well fitted curve in the direction sought with a large enough effect; inconclusive means small, poorly fitted or top-dose-only effect
Target sequence (P00811 whole entry, looked up): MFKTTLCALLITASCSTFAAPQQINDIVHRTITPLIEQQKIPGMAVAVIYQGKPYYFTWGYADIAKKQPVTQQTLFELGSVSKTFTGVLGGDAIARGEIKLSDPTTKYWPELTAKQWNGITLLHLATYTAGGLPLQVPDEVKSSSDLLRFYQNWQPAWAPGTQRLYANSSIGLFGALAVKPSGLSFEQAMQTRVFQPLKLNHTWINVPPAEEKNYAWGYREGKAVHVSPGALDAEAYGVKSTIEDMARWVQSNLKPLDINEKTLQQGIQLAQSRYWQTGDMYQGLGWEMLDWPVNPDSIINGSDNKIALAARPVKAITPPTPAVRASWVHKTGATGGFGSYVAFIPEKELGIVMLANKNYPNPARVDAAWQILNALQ
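E. coli AmpC (5.3 nM) in 20 mM phosphate pH 7.0 with 0.01% Triton X-100, preincubated 15 min RT with compound; nitrocefin (2 uL of 800 uM stock) hydrolysis followed by 480 nm absorbance every 20 s over 4 min.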
Prx2 Sm inh: inhibitors of Schistosoma mansoni peroxiredoxin 2; S. mansoni Prx2 activity coupled to TGR/GSH (TGR is thioredoxin glutathione reductase), NADPH fluorescence loss, qHTS; 65,000 tested, 0.07% active; Potency, µM
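Enzyme mix: 100 uM NADPH, 25 nM TGR, 700 uM GSH, 50 nM Prx2 in 100 mM phosphate pH 7.4, 10 mM EDTA, 0.01% Tween-20. 15 min RT with compound; NADPH/GSH added, H2O2 starts reaction; NADPH fluorescence read 8 min.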
AmpC nodet inh: blocks E. coli AmpC beta-lactamase in absence of detergent | AID 585 | 71,000 tested, 1.8% active | AmpC nitrocefin hydrolysis, absorbance 480 nm, no detergent | Potency, µM (top dose mostly 28.7 µM) | P00811
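AmpC, 20 mM phosphate pH 7.0; 15 min cpd preinc, RT; start with nitrocefin (800 uM stock); A480 kinetic read, 20 s intervals, 4 min. No-enzyme wells = negative control.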
Each line names hits and unclear results; the compound was inactive in the other large screens; [ ] = dose if it differs, or a comment. In the library only some 2.4% were active in any assay of this set; here they are far more common. Unless noted, the call rests on the fitted dose curve.

O=C(Nc1cc[c]([Sb](=[O])([OH])[OH])cc1)c1ccccc1	AmpC nodet inh 3.2µM[single pt active]
CCC(c1nnnn1Cc1cccs1)N1CCN(c2nc3ccccc3s2)CC1 (stereo not given)	LT uptake inh 10µM
COc1cc(NC(=O)c2nnn(Cc3ccc(SC)cc3)c2N)cc(OC)c1	LT uptake inh inconclusive, AmpC nodet inh 4µM[single pt active]
O=C(CC1Oc2ccccc2NC1=O)NCCCN1CCN(C2CCCCC2)CC1 (stereo not given)	Prx2 Sm inh inconclusive, AmpC nodet inh 4µM[single pt active]
CNc1nc(-c2cccc(NS(C)(=O)=O)c2)nc2ccccc12	none
COc1cccc(-c2cc(C(=O)Nn3cnnc3)c3ccccc3n2)c1	none
COc1ccccc1CNc1nc(-c2cccc(NS(C)(=O)=O)c2)nc2ccccc12	LT uptake inh 13µM
Cc1ccc(CCNC(=O)CC2Oc3ccc(C)cc3NC2=O)cc1 (stereo not given)	AmpC nodet inh 4µM[single pt active]
CCCCSc1c(C)c2cc3c(cc2[nH]c1=O)OCO3	AmpC nodet inh 16µM[single pt active] (no result: LT uptake inh)
CC1=C/C(=C\c2ccc3c(c2)OCO3)C(=O)S1	LT uptake inh inconclusive, AmpC inh det inconclusive, AmpC nodet inh 13µM
Cc1ccccc1OCc1nc(-c2ccc(NC(=O)c3ccco3)cc2)no1	LT uptake inh inconclusive
CCC1CCCCN1CCCNC(=O)CC1Oc2ccccc2NC1=O (stereo not given)	AmpC nodet inh 4µM[single pt active]
O=C(c1cccc(F)c1)N1CCC2(CCN(Cc3cc(C(F)(F)F)cc(C(F)(F)F)c3)CC2)CC1	none
CC1CCN(C(=O)CN2C(=O)C(=O)c3ccccc32)CC1	AmpC nodet inh 4µM[single pt active]
COc1ccccc1CNc1nc(-c2ccc3c(c2)OCO3)nc2ccccc12	LT uptake inh 13µM, AmpC nodet inh inconclusive
COc1cccc(NC(=O)Cn2nnc(C(=O)Nc3ccccc3)c2N)c1	none
O=C(Nc1ccccc1)N1CC[C@@]2(CCCN(C(=O)c3csnn3)C2)C1	none
CCCCCc1nnc(NC(=O)Cc2cccs2)s1	AmpC nodet inh 13µM
COc1cccc(Nc2ncc3ncc(=O)n(C)c3n2)c1	none
CCn1c(SCC(=O)N2CCOCC2)nc(O)cc1=O	AmpC nodet inh 4µM[single pt active]
CC1CCN(Cc2ccc(NC(=O)CC3Oc4ccccc4NC3=O)cc2)CC1 (stereo not given)	AmpC nodet inh 4µM[single pt active]
COc1cccc(C2=NOC(C(=O)N3CCN(C(=O)c4ccco4)CC3)C2)c1 (stereo not given)	AmpC nodet inh 2.5µM[single pt active]
Cc1ccc2c(c1)NC(=O)C(CC(=O)NCCCN1CCCCC1)O2 (stereo not given)	none
COC(=O)c1nnn(Cc2ccccc2)c1N	none
O=C(CCl)c1ccc(Cl)cc1Cl	LT uptake inh 5µM (no result: Prx2 Sm inh)
CC1CCN(C(=O)Cn2c(=O)oc3ccccc32)CC1	none
C=CCC(O)CC1C2C(CC(O)CC=C)C3C1C3C2OC(C)(C)C (stereo not given)	none (no result: AmpC inh det, Prx2 Sm inh, AmpC nodet inh)
COc1ccc(Cc2nnc(NC(=O)Cc3cccs3)s2)cc1OC	AmpC nodet inh 13µM
C=CCSC1=N/C(=C\c2ccc3c(c2)OCO3)C(=O)S1	AmpC nodet inh 4µM
COc1ncc2nc(-c3ccc(F)cc3)c(=O)n(C)c2n1	none
CCOc1ccc(Cn2nnc(C(=O)NCc3ccc(OC)cc3)c2N)cc1	AmpC nodet inh 4µM[single pt active]
CSc1cccc(NC(=O)c2nnn(Cc3ccccc3)c2N)c1	LT uptake inh inconclusive
O=C(CC1Oc2ccccc2NC1=O)NC1CC1 (stereo not given)	none
CCc1ccc(NC(=O)NCCN2CCc3ccccc3C2)cc1	none
CCc1ccc(Cn2nnc(C(=O)Nc3ccc(OC)cc3OC)c2N)cc1	AmpC nodet inh 4µM[single pt active]
Cc1nc2ccc(S(=O)(=O)NC(C(=O)NC3CCCC3)C(C)C)cc2s1 (stereo not given)	AmpC nodet inh 4µM[single pt active]
COc1ccccc1CNc1nc(-c2cccc(C#N)c2)nc2ccccc12	LT uptake inh inconclusive, AmpC nodet inh inconclusive
CCOCCCNC(=O)CC1Oc2ccc(C)cc2NC1=O (stereo not given)	AmpC nodet inh 4µM[single pt active]
Nc1ccc(-c2ccc(N)c(O)c2)cc1O	LT uptake inh inconclusive, AmpC nodet inh 0.79µM (no result: Prx2 Sm inh)
O=C(O)[C@H]1[C@H](C(=O)O)[C@H]2CC[C@@H]1O2	none
CCOc1ccc(NC(=O)Cn2nnc(C(=O)NCc3ccccc3OC)c2N)cc1	LT uptake inh inconclusive
Cc1ccccc1OCc1nc(-c2ccc(NC(=O)c3ccc4c(c3)OCO4)cc2)no1	AmpC nodet inh 13µM
CN(C)Cc1ccccc1-c1nc(NCc2cccs2)c2ccccc2n1	none
COc1ccc(OC2C=CC(c3ccccc3)OC2CO)cc1 (stereo not given)	none (no result: AmpC inh det, Prx2 Sm inh, AmpC nodet inh)
COc1cccc(NC(=O)c2nnn(CCc3ccccc3)c2N)c1	LT uptake inh inconclusive, AmpC nodet inh 4µM[single pt active]
O=C(Cc1cccs1)Nc1nnc(CCc2ccccc2)s1	none
COCCCNC(=O)CC1Oc2ccccc2NC1=O (stereo not given)	LT uptake inh inconclusive
O=C(O)C1CCCN1S(=O)(=O)c1cccc2cccnc12 (stereo not given)	none
CCN1CCN(C(=O)C(NS(=O)(=O)c2ccc3nc(C)sc3c2)C(C)C)CC1 (stereo not given)	none
Cc1cc(NC(=O)CSc2nc(C(C)C)nc3sc(C)c(C)c23)no1	none
COC(=O)C1=C(C)N(Cc2ccccc2)C2=C(C(C)=O)C(c3ccccc3)[C@@](O)(C(=O)OC)C(=O)N2C1c1ccccc1 (stereo not given in full)	none (no result: AmpC inh det, Prx2 Sm inh, AmpC nodet inh)
Cc1ccc2c(c1)NC(=O)C(CC(=O)O)O2 (stereo not given)	none
CS(=O)(=O)Nc1cccc(-c2nc(Nc3ccc(F)cc3)c3ccccc3n2)c1	LT uptake inh 10µM
COC(=O)[C@H](NC(=O)c1cc(-c2ccccc2)nc2ccccc12)c1ccccc1	LT uptake inh 5µM
Cc1ccc2c(c1)NC(=O)C(CC(=O)NCCN(C)C)O2 (stereo not given)	AmpC nodet inh 3.2µM[single pt active]
COc1ccc(OC)c(NC(=O)c2nnn(CCc3ccccc3)c2N)c1	AmpC nodet inh 4µM[single pt active]
N[C@H](C(=O)O)[C@@H](O)c1cnc[nH]1	none
C[C@H](O)[C@H](O)[C@@H](O)c1cnc2nc(N)[nH]c(=O)c2n1	LT uptake inh inconclusive
COc1cccc(-c2nc(NCc3ccccc3OC)c3ccccc3n2)c1	LT uptake inh 13µM
COc1ccccc1CNc1nc(-c2ccc(N(C)C)cc2)nc2ccccc12	LT uptake inh inconclusive
c1ccsc1	none (no result: Prx2 Sm inh)
Cc1cc(NC(=O)CSc2ncnc3sc4c(c23)CCC(C)C4)no1 (stereo not given)	AmpC nodet inh 5µM
O=C(NCCN1CCc2ccccc2C1)Nc1ccc(F)cc1	LT uptake inh inconclusive, AmpC nodet inh 4µM[single pt active]
NCCSC(c1ccccc1)c1ccccc1	none

Screens from PubChem.
